The supplement of paper PMC11219838
Values without a mark were called inactive.

Test system: Caenorhabditis elegans L1 (N2)
Assay: survival and reproduction score of C. elegans L1 (0: 0-10 living worms, 1: 11-20, 2: 21-50, 3: >50, 4: overgrown) (score 0-4); higher = more worms, less nematicidal, active = 1 or less; extreme values may be limits of the assay
Conditions: 60 µM; 6 days; temperature: 20 °C
Summary of the method: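 Compound was pinned to a final 60 µM (0.6% v/v DMSO) into 96-well wells, each holding about 20 synchronized C. elegans N2 L1s and E. coli HB101 in liquid NGM. After 6 days of shaking at 200 rpm and 20 °C in sealed plates, the worms in each well were examined. The ordinal readout of survival and reproduction, based on living worms per well, was assessed under a dissection microscope. On this scale 0 meant 0–10 worms and 4 meant overgrown, starved wells, and two biological replicates were averaged.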

| SMILES | survival and reproduction score |
| --- | --- |
| Cc1ccc(-c2noc(COc3cccc(C)c3)n2)cc1 | 4 |
| CCCC(=O)Nc1ccccc1-c1nc(-c2ccncc2)no1 | 4 |
| CCC(=O)Nc1ccccc1-c1nc(-c2ccccn2)no1 | 4 |
| COc1ccc(-c2nnc(SCc3ccccc3C)o2)cc1 | 4 |
| O=C(CSc1nnc(-c2ccccc2Cl)o1)Nc1nccs1 | 4 |
| O=C(CSc1nnc(-c2ccc(Cl)cc2)o1)Nc1ccc(F)cc1 | 4 |
| O=C(CSc1nnc(-c2ccccc2)o1)Nc1ccc(Br)cc1F | 4 |
| COc1ccc(-c2noc(-c3ccc(C)cc3)n2)cc1 | 3 |
| COc1ccc(-c2noc(-c3ccc(Br)cc3)n2)cc1 | 0 (active) |
| Clc1ccc(CSc2nnc(-c3ccccc3Cl)o2)cc1 | 4 |
| Cc1cccc(OC(C)c2nc(-c3ccncc3)no2)c1 (stereo not given) | 4 |
| O=C(Nc1ccccc1-c1nc(-c2ccncc2)no1)c1cccc(Cl)c1 | 4 |
| COc1ccc(-c2nnc(SCC(=O)Nc3cc(Cl)ccc3C)o2)cc1 | 4 |
| Cc1ccc(-c2noc(-c3cc(C)cc(C)c3)n2)cc1 | 4 |
| COc1nc2ccc(C)cc2cc1-c1noc(-c2cccnc2)n1 | 4 |
| Cc1cccc(-c2noc(-c3ccccc3Br)n2)c1 | 3.5 |
| O=C(c1ccccc1-c1nc(-c2ccc(F)cc2)no1)N1CCCC1 | 4 |
| Brc1ccc(-c2nnc(SCc3ccccc3)o2)cc1 | 4 |
| O=C(CSc1nnc(-c2ccc(Cl)cc2)o1)NC1CC2CCC1C2 (stereo not given) | 4 |
| COc1cccc(-c2nnc(SCC(=O)NC3CCCCC3)o2)c1 | 4 |
